A selection: hits, their analogues and other compounds. The true share with any hit is near 8.2%.
KB-3-1 tox: kills parental KB-3-1 adenocarcinoma cells; KB-3-1 viability, CellTiter-Glo ATP luminescence, 72 h; 1.4% of 400,000 active; Potency, µM (titrated, usually from 46.1 µM), usual class: cytotoxic; further: nearly all actives have a fitted effect of over 60% in size
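Cells are dispensed, compounds pinned in, plates held at 37 °C for 72 h, then CellTiter-Glo is added and luminescence read after 10 minutes. Cell line: parental KB-3-1 in phenol-red-free DMEM, 10% FBS.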
SW480 rerep: induces DNA re-replication in SW480 colon adenocarcinoma cells; SW480 DNA re-replication, Hoechst DNA content imaging, 48 h; Potency, µM (series often up to 46.1 µM), hits mostly activators; 1.8% of 340,000 active; AID 624297; further: nearly all actives have a fitted effect of over 55% in size
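250 cells/well; 23 nL cpd via pin tool; 48 hr, 37 C, 5% CO2; Hoechst 40 min; imager read of total nuclear intensity, ex 405/em 500-530 nm.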
MCF10A rereplic: DNA re-replication induction in MCF 10a cells. MCF 10A DNA re-replication, Hoechst nuclear intensity, 48 h. Potency, µM (top dose mostly 46.1 µM), most hits filed as activators. 2.9% of 350,000 active. AID 624296; further: nearly all actives have a fitted effect of over 50% in size
KB-V1 MDR tox: kills drug-selected multidrug resistant KB-V1 cells. 3.4% of 400,000 active. Potency, µM (doses to about 46.1 µM), most hits filed as cytotoxic. KB-V1 MDR cells viability, CellTiter-Glo, 72 h; further: nearly all actives have a fitted effect of over 60% in size
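Potencies derive from concentration-effect curves fitted to normalized luminescence (CellTiter-Glo) of KB-V1 cells treated for 72 h at 37 degrees C in phenol-red-free DMEM containing 10% FBS.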
ELG1 DNA repair: inhibitors of ELG1-dependent DNA repair in HEK293T cells | HEK293T ELG1-luciferase reporter, luminescence, 16 h; DNA damage induced by 5-fluorouridine | Potency, µM (top dose mostly 46.1 µM), hits mostly inhibitors | 2.3% of 330,000 active; further: nearly all actives have a fitted effect of over 55% in size
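DMSO vehicle served as the neutral condition. Each well held 2,000 cells given 5-fluorouridine plus compound; after 16 hr at 37 °C/5% CO2, ONE-Glo was added and luciferase measured 30 min later.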
Large screens that a line does not name were inactive. The call rests on the fitted dose curve; in most records, active means well fitted curve in the direction sought with a large enough effect; inconclusive means small, poorly fitted or top-dose-only effect, or another doubt; inactive means no such curve, though single readings can be large; an effect the other way counts as inactive or inconclusive.

CC(/C=C/c1ccccc1)=N\NC(N)=S	KB-3-1 tox inconclusive, KB-V1 MDR tox 18.4µM, ELG1 DNA repair inconclusive
Oc1cccc(C=Nc2cccc3ccccc23)c1O	SW480 rerep 18.4µM, MCF10A rereplic 18.4µM
Clc1ccc(N=NN2CCOCC2)cc1	MCF10A rereplic inconclusive, ELG1 DNA repair inconclusive
CCN(CC)S(=O)(=O)c1cccc(C(=O)Nc2cccc(C)c2)c1	KB-V1 MDR tox inconclusive
CC(=O)N=c1c(C#N)cc2c(=O)n3ccccc3nc2n1CCCOC(C)C	SW480 rerep 16.4µM, MCF10A rereplic inconclusive
COc1ccc(-n2nc([N+](=O)[O-])c(=NCCc3ccc(OC)c(OC)c3)n2O)cc1	KB-V1 MDR tox 2.6µM, ELG1 DNA repair inconclusive
CCCCc1ccc(NC(=O)CSc2nc(=O)n(CCN(CC)CC)c3c2CCCC3)cc1	KB-3-1 tox inconclusive, SW480 rerep inconclusive, KB-V1 MDR tox 25.9µM
O=C(NC1CCCC1)C(c1ccc(F)cc1)N(Cc1ccc(Cl)cc1)C(=O)CCl (centres undefined)	KB-3-1 tox inconclusive, KB-V1 MDR tox 16µM
Cc1cc(C)cc(NC(=O)N2CCC(C(N)=O)(N3CCCCC3)CC2)c1	none (no result: SW480 rerep, MCF10A rereplic, ELG1 DNA repair)
CCN(CC(=O)Nc1c(F)cccc1F)C(=O)c1cccc(S(=O)(=O)N2CCCc3ccccc32)c1	KB-3-1 tox inconclusive (no result: ELG1 DNA repair)
Cn1c(O)c(N=NC(=O)c2cccc(S(=O)(=O)N3CCCCC3)c2)c2ccccc21	MCF10A rereplic inconclusive, KB-V1 MDR tox inconclusive, ELG1 DNA repair 18µM
CC(=O)c1c(C)[nH]c(C(=O)OCC(=O)NCc2cccs2)c1C	KB-3-1 tox inconclusive, KB-V1 MDR tox 13µM, ELG1 DNA repair inconclusive
Cn1nc(-c2ccccc2)c(CSc2ccccc2Cl)c1Cl	KB-3-1 tox inconclusive, SW480 rerep 5.8µM, MCF10A rereplic 7.3µM, KB-V1 MDR tox 12µM
Cc1ccc(C(NC(=O)NC(C)c2ccccc2)C(Cl)(Cl)Cl)cc1F (centres undefined)	KB-3-1 tox inconclusive, SW480 rerep inconclusive, MCF10A rereplic 15µM, KB-V1 MDR tox 21µM, ELG1 DNA repair inconclusive
COc1cccc(S(=O)(=O)N(C)C[C@H]2OCc3cnnn3CCCC(=O)N([C@@H](C)CO)C[C@H]2C)c1	none (no result: SW480 rerep, MCF10A rereplic, ELG1 DNA repair)
CCOC(=O)CN(c1sc(C)c(C)c1C(=O)OCC)S(=O)(=O)c1ccc(C)cc1	KB-V1 MDR tox inconclusive (no result: SW480 rerep, MCF10A rereplic, ELG1 DNA repair)
COC(=O)c1c(-c2ccccc2)csc1NC(=O)CSc1ncnc2sc(C)c(C)c12	KB-V1 MDR tox 12µM
O=C(c1ccccc1)C1CN(c2ccccc2)CC1c1ccc(Cl)cc1 (centres undefined)	none
COc1ccccc1N=Nc1nc(-c2ccccc2)c(-c2ccccc2)[nH]1	KB-3-1 tox inconclusive, ELG1 DNA repair 23µM
O=C(c1ccc2c3n(nc2c1)-c1ccccc1CO3)N1CCOCC1	KB-3-1 tox 7.31µM, KB-V1 MDR tox inconclusive, ELG1 DNA repair inconclusive
CC(C)C(=O)c1cn(CC(=O)NCc2ccco2)c2ccccc12	SW480 rerep inconclusive, ELG1 DNA repair inconclusive
OC(CN1CCCCC1)Cn1c2ccccc2c2ccccc21 (centres undefined)	none
Nc1cc(=O)[nH]c(SCCOc2ccccc2)n1	KB-3-1 tox inconclusive, KB-V1 MDR tox 5.2µM
COc1ccccc1Cn1c(C)c(C(=O)NCc2ccc3c(c2)OCCO3)sc1=O	KB-V1 MDR tox inconclusive (no result: SW480 rerep, MCF10A rereplic, ELG1 DNA repair)
CC[C@@]1(C(=O)OC)N[C@H](CN(C)C(=O)c2ccc(C)cc2)[C@@H]2C(=O)N(Cc3ccccc3)C(=O)[C@@H]21	none
CCC(C)N(C(=O)c1csnn1)C(C(=O)NCc1ccc(F)cc1)c1ccco1 (centres undefined)	KB-V1 MDR tox 16.4µM
CCCNC(=O)c1ccc2c(=O)c(O)c(-c3cccc(Br)c3)[nH]c2c1	KB-3-1 tox 12µM
O=C1/C(=C/c2cccs2)NC(=S)N1C1CC1	SW480 rerep 18µM
Cc1cc(Sc2nc(N)ncc2[N+](=O)[O-])ncn1	KB-3-1 tox 16µM, SW480 rerep inconclusive, MCF10A rereplic inconclusive, ELG1 DNA repair inconclusive
CCCNC(=O)c1ccc2c(=O)c(O)c(-c3ccc(F)cc3)[nH]c2c1	KB-3-1 tox inconclusive
CC1CCc2c(sc(NC(=O)c3ccccc3C(=O)O)c2C#N)C1 (centres undefined)	SW480 rerep inconclusive, ELG1 DNA repair inconclusive

Compound activity as filed in PubChem.
